Assay [1] concerns the target T1, Mitogen-activated protein kinase 12 (Homo sapiens) (UniProt P53778).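 Also: values are averaged p38gamma kinase inhibition readings, compounds tested at 1 µM.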
T1 sequence (whole entry): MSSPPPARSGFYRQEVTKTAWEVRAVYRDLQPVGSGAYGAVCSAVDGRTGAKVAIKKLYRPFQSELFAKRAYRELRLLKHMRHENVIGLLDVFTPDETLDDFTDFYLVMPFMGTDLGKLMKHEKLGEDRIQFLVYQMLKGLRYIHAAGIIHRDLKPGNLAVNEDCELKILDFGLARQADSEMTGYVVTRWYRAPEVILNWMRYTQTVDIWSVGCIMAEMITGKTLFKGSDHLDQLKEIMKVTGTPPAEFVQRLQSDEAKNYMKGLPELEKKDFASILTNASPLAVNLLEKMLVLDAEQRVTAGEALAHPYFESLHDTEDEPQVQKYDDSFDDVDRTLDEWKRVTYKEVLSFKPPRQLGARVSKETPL
The following applies: at 1 µM.

For assay [2], the target named is SRSF protein kinase 1 (Homo sapiens) (UniProt Q96SB4). The conditions noted are these: at 0.1 µM.
Assay [3] shares this target. The following applies: at 1 µM.
The target in assay [4] is Phosphatidylinositol 4,5-bisphosphate 3-kinase catalytic subunit alpha isoform (Homo sapiens) (UniProt P42336). The conditions noted are these: at 0.1 µM.
Assay [5] has the same target. The conditions noted are these: at 1 µM.
Assay [6] deals with T2, Phosphatidylinositol 4,5-bisphosphate 3-kinase catalytic subunit delta isoform (Homo sapiens) (UniProt O00329).
T2 sequence (whole entry): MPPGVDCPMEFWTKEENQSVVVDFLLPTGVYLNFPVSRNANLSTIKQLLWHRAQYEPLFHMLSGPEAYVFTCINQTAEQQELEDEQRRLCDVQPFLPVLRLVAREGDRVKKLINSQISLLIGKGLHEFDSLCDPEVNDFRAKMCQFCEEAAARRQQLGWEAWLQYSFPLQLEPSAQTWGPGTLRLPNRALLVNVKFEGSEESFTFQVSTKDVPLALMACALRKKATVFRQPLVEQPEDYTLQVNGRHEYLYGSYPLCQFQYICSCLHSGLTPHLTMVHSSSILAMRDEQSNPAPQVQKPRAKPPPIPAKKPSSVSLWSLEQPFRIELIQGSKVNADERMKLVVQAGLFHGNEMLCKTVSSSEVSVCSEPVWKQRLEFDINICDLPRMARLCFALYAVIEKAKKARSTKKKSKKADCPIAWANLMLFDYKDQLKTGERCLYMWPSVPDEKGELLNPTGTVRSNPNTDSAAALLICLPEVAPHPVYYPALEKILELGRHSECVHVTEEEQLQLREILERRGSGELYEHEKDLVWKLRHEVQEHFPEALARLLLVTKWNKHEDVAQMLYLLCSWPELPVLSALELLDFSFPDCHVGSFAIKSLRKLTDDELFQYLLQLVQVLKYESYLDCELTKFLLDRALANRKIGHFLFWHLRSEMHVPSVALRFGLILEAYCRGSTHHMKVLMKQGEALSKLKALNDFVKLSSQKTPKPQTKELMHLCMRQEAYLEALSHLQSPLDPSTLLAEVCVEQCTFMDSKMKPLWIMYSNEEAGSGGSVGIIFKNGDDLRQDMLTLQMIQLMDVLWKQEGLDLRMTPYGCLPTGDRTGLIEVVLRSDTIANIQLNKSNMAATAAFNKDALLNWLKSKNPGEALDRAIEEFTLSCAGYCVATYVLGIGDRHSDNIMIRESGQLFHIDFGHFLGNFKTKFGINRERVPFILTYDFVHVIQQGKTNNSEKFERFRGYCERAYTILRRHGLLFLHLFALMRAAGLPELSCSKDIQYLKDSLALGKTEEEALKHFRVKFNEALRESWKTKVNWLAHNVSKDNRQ
The following applies: at 0.1 µM.

Assay [7] has as its target T2, Phosphatidylinositol 4,5-bisphosphate 3-kinase catalytic subunit delta isoform (Homo sapiens). The following applies: at 1 µM.
The target in assay [8] is Phosphatidylinositol 4-kinase beta (Homo sapiens) (UniProt Q9UBF8). The conditions noted are these: at 0.1 µM.
The target is the same in assay [9]. The following applies: at 1 µM.
Assay [10] addresses Sphingosine kinase 1 (Homo sapiens) (UniProt Q9NYA1). The following applies: at 0.1 µM.
For assay [11] the target is unchanged. The conditions noted are these: at 1 µM.
The target in assay [12] is T3, Sphingosine kinase 2 (Homo sapiens) (UniProt Q9NRA0).
T3 sequence (whole entry): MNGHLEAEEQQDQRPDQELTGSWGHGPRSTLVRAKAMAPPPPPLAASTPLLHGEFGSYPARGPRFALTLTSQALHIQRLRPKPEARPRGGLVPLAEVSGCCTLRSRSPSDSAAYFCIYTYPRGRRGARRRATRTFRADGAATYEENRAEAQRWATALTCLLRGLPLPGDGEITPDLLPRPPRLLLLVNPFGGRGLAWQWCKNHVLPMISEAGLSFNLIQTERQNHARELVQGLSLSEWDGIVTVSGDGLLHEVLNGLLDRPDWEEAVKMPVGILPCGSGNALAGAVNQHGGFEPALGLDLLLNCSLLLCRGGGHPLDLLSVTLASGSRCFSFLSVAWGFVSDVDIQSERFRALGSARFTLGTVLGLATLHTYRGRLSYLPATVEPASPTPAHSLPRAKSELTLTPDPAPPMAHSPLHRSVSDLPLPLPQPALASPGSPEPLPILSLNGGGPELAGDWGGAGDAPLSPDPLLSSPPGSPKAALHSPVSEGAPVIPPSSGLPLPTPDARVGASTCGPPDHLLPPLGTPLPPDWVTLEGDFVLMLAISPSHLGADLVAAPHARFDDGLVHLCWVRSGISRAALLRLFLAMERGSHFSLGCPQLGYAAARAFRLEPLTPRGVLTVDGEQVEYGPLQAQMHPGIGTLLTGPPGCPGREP
The following applies: at 0.1 µM.

Assay [13] concerns the target T3, Sphingosine kinase 2 (Homo sapiens). The conditions noted are these: at 1 µM.
The target in assay [14] is Casein kinase II subunit alpha (Homo sapiens) (UniProt P68400). The following applies: at 0.1 µM.
The target is the same in assay [15]. The conditions noted are these: at 1 µM.
The target in assay [16] is T4, Inhibitor of nuclear factor kappa-B kinase subunit alpha (Homo sapiens) (UniProt O15111).
T4 sequence (whole entry): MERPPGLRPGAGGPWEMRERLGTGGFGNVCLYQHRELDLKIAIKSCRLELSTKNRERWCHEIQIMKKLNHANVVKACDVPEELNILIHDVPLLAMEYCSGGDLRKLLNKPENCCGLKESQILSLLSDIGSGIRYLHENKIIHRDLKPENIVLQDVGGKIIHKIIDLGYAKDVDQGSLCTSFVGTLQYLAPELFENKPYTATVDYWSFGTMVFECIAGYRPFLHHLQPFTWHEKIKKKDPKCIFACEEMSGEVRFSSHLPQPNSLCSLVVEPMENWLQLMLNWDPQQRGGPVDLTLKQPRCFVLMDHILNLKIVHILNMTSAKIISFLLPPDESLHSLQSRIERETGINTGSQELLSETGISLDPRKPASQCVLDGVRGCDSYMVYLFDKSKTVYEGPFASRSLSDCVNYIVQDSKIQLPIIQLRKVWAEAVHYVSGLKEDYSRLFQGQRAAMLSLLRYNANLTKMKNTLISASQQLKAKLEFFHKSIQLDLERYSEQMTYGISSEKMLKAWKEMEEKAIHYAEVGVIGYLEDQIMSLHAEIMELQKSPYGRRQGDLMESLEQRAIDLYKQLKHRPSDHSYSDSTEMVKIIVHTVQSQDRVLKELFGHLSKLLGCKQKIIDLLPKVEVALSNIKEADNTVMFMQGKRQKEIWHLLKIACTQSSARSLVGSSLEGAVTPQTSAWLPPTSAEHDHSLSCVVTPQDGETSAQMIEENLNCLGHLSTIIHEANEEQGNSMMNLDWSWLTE
The following applies: at 0.1 µM.

The target of assay [17] is T4, Inhibitor of nuclear factor kappa-B kinase subunit alpha (Homo sapiens). The following applies: at 1 µM.
The target of assay [18] is T5, Inhibitor of nuclear factor kappa-B kinase subunit beta (Homo sapiens) (UniProt O14920).
T5 sequence (whole entry): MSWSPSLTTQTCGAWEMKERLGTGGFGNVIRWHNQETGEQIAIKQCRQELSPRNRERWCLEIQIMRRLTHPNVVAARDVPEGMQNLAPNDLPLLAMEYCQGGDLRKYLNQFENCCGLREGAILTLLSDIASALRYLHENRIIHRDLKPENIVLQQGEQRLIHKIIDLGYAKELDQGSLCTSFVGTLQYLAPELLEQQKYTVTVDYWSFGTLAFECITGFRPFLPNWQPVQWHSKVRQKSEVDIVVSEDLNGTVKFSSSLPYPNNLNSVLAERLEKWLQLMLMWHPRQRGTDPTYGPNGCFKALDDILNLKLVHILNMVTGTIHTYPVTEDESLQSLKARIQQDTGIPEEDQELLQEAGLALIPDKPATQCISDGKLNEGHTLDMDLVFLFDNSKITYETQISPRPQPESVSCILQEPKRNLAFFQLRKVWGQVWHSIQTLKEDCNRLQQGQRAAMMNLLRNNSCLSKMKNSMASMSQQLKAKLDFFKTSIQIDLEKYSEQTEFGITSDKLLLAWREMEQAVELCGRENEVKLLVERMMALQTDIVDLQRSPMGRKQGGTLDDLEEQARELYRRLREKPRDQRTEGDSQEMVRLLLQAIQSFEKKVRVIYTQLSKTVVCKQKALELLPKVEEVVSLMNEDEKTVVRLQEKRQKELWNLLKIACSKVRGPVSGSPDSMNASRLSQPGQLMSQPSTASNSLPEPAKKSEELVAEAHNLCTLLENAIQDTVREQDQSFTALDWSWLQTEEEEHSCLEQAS
The conditions noted are these: at 0.1 µM.

Assay [19] addresses T5, Inhibitor of nuclear factor kappa-B kinase subunit beta (Homo sapiens). The following applies: at 1 µM.
Assay [20] addresses T6, Inhibitor of nuclear factor kappa-B kinase subunit epsilon (Homo sapiens) (UniProt Q14164).
T6 sequence (whole entry): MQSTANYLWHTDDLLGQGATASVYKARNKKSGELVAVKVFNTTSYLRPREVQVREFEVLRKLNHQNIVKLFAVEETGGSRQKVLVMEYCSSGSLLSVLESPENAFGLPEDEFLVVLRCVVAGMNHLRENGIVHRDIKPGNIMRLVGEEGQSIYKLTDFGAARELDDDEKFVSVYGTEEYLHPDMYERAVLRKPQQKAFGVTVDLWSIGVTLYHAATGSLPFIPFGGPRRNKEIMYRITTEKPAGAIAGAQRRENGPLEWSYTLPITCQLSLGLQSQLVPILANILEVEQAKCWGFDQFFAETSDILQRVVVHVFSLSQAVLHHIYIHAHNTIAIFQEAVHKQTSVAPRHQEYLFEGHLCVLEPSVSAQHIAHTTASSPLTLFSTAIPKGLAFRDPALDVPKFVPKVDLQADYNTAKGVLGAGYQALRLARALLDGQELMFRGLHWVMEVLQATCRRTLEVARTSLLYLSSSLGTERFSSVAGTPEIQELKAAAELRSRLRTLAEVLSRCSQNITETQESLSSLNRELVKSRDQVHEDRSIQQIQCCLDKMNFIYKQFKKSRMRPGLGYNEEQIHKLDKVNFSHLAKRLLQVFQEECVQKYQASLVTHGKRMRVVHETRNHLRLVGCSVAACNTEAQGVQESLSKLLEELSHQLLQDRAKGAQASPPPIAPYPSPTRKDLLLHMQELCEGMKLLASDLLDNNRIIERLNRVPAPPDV
The conditions noted are these: at 0.1 µM.

Sequence of Phosphatidylinositol 4-kinase beta (Homo sapiens) (Q9UBF8 2-816 limits assumed): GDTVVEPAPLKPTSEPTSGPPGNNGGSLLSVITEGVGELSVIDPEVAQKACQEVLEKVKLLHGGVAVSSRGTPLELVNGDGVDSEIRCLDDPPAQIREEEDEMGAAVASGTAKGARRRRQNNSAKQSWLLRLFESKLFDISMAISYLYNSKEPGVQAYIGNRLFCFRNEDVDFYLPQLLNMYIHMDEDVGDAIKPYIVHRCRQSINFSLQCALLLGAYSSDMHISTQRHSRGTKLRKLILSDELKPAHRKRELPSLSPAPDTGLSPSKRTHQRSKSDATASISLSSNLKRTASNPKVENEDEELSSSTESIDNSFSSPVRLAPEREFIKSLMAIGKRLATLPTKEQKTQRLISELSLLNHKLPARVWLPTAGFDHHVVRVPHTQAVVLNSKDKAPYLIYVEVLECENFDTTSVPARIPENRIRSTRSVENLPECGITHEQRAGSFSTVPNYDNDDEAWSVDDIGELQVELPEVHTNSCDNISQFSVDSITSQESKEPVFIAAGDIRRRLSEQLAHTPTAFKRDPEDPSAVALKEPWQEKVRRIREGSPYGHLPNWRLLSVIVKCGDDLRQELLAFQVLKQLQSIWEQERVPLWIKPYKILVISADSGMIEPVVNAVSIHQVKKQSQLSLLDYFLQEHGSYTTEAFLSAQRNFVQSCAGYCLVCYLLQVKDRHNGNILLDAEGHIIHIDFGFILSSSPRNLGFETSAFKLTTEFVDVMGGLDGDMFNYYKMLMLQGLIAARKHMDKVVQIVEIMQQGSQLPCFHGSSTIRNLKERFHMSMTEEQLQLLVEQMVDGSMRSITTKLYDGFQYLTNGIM
Sequence of Casein kinase II subunit alpha (Homo sapiens) (P68400 whole entry, looked up): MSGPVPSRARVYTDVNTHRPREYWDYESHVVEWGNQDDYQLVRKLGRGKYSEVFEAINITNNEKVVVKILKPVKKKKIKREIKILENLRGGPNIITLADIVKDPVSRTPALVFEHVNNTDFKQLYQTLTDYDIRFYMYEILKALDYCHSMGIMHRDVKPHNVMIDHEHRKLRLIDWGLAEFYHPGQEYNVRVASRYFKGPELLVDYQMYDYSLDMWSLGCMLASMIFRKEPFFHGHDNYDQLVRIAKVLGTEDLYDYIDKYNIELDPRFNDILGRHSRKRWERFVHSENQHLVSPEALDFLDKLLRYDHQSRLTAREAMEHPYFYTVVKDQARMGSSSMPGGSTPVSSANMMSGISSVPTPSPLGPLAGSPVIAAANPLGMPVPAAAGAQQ
Sequence of SRSF protein kinase 1 (Homo sapiens) (Q96SB4 whole entry): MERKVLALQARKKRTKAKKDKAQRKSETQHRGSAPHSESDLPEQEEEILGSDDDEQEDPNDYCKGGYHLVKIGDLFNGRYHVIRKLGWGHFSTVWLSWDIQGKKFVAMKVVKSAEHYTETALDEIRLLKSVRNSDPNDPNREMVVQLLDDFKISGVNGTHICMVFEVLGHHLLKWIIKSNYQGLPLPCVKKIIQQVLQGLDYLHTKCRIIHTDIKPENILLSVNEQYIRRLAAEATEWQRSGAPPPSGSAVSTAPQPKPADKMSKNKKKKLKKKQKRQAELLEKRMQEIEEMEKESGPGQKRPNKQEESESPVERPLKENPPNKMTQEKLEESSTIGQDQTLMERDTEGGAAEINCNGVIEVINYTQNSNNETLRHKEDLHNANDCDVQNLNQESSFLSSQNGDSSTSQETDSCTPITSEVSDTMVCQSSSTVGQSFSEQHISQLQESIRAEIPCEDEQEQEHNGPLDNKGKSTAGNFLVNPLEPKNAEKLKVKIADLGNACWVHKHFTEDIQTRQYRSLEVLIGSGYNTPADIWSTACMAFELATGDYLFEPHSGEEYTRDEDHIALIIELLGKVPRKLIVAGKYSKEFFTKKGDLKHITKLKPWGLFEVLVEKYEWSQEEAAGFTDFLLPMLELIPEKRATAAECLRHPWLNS
Sequence of Sphingosine kinase 1 (Homo sapiens) (Q9NYA1 whole entry): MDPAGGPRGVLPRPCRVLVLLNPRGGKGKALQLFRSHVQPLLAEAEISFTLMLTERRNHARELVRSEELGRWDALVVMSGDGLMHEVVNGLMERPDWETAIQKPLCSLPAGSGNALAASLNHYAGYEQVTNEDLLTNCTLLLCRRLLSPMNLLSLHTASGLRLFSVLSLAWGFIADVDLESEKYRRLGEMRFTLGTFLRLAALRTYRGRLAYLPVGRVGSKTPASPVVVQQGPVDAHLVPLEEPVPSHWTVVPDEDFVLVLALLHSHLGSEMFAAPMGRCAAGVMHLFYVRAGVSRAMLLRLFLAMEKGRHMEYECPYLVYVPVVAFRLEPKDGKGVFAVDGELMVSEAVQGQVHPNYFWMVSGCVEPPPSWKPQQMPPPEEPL
Sequence of Phosphatidylinositol 4,5-bisphosphate 3-kinase catalytic subunit alpha isoform (Homo sapiens) (P42336 whole entry, canonical isoform): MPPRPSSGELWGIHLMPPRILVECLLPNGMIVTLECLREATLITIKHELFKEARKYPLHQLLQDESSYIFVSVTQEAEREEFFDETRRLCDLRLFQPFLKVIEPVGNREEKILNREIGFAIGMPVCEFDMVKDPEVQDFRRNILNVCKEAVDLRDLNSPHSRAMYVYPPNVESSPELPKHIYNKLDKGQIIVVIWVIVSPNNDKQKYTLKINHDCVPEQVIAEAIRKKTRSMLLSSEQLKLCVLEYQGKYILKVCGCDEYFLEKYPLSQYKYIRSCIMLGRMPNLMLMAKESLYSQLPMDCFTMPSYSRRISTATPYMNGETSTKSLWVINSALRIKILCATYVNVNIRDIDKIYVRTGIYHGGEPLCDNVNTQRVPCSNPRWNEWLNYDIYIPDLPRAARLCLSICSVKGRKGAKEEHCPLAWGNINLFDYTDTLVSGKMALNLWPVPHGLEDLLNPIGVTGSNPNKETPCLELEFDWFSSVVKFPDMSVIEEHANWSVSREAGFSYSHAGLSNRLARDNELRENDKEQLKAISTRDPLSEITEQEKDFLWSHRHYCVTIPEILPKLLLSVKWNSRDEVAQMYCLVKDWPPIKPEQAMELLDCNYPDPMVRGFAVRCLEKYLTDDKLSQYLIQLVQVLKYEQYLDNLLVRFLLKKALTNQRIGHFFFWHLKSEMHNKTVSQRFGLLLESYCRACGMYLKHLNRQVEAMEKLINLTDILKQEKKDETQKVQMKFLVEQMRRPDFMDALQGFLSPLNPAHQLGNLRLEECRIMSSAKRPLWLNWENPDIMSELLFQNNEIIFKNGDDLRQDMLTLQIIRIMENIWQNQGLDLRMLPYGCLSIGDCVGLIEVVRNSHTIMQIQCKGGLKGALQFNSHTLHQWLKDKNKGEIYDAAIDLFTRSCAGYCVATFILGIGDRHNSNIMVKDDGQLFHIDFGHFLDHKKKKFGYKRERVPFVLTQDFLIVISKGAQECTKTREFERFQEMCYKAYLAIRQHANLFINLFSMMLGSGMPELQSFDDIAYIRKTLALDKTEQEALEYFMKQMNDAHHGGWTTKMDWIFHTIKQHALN

For `COc1cc2ncn(-c3cc(OCc4cccs4)c(C(N)=O)s3)c2cc1OC`, the inhibition (as a rule, the relative decrease from the control value, in per cent) worked out at 1.93% in assay [1]; 1.92% in assay [2]; 7.84% in [3]; 2.89% in assay [4]; 8.89% in assay [5]; 2.03% in assay [6]. Also, the inhibition in [7] is 12.9%; in assay [8] it was 4.6%; in assay [9] it was -3.17%; in assay [10], 0.03%; in assay [11] it was -0.69%; in assay [12] it was 0.11%. Further, the inhibition in assay [13] was -0.11%; in assay [14], 5.63%; in assay [15], 20.8%; in assay [16], 3.56%; in assay [17], 4.87%; in assay [18], 3.09%. In addition, the inhibition in [19] worked out at 6.07%; in assay [20] it was 7.67%.
On to `COc1ccc(-c2ccc3c(NC(=O)C4CC4)n[nH]c3n2)cc1`, for which the inhibition in assay [1] was 0.89%; in assay [2], -0.87%; in assay [3] it was 1.03%; in assay [4], 1.49%; in assay [5] it was 0.27%; in [6], -0.49%. Also, the inhibition in [7] was -0.82%; in assay [8], -2.64%; in assay [9], -0.19%; in assay [10] it was 0.68%; in [11] it was -0.43%; in assay [12], -0.3%. Moreover, the inhibition in assay [13] worked out at 1.99%; in assay [14] it was 3.46%; in [15], 8.9%; in assay [16] it was 9.58%; in assay [17] it was 7.37%; in assay [18] it was 4.51%. The inhibition stood at 4.44% in assay [19] and 6.37% in assay [20].
With `Cc1nnc(-c2ccc(C)c(-c3ccc(C(=O)NCc4ccc(Cl)cc4)cc3)c2)o1`, the inhibition in assay [1] is 3.42%; in assay [2], -1.29%; in [3], -1.82%; in [4] it was 3.66%; in [5], 2.48%; in [6], 2.02%. Also, the inhibition in [7] is 3.9%; in assay [9] it was -0.13%; in [10], 0.23%; in [11] it was -3.95%; in [12], 0.02%; in assay [13] it was 0.44%. Also, the inhibition stood at 2.9% in [14]; 5.39% in assay [15]; 8.21% in assay [16]; 5.98% in [17]; 6.95% in assay [18]; 4.95% in [19]. The inhibition in assay [20] is 5.66%.
